# Screening data from PubChem BioAssay.
# Lamin A splicing: qHTS Assay for Modulators of Lamin A Splicing; Potency, µM (top dose mostly 46.1 µM), for the others: top-dose ratio change, negative = inhibition, most hits filed as inhibitors; HeLa LMNA splicing GFP/RFP minigene ratio, 48 h; 200,000 compounds, 0.01% hits; active means well fitted inhibition curve with a large enough effect in the signal ratio, with a control signal flat, not every such curve was filed as active; inconclusive means small, poorly fitted or top-dose-only effect, or effect the other way, or a change in a side signal; the % refers to the signal ratio; further: on the % scale 0 is the no-effect control and ±100 the full control effect
#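 S3 HeLa stable clones carrying a lamin A-EGFP splicing minigene plus DsRed2 were seeded at 600 cells/well in Opti-MEM with 2% FBS, pin-dosed and incubated 48 h at 37°C. Acumen cytometry (488 nm) gave the GFP/RFP total-intensity ratio.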
# HTT ATP protect: qHTS Multiplex Assay to Identify Dual Action Probes in a Cell Model of Huntington: Cytoprotection (ATP) | PC12 HTT-Q103 induced, cytoprotection, ATP luminescence, 40 h | Potency, µM (highest dose often 56.4 µM), for inactives: cytoprotection (ATP increase), hits mostly activators | 230,000 compounds, 0.14% hits | AID 1471, 2008; further: % of control where 0% means no effect; nearly all actives have a fitted effect of over 45% in size
#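 Stable PC12 Q103-GFP cells in serum-supplemented, phenol red-free DMEM; induction by tebufenozide at 100 nM final; compound dose series; cell viability quantified luminescently from ATP.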
# HTT aggregate: qHTS Multiplex Assay to Identify Dual Action Probes in a Cell Model of Huntington: Aggregate Formation (GFP); PC12 HttQ103-GFP aggregates, Acumen cytometry, 40 h; Potency, µM (top dose mostly 46.1 µM), for inactives: top-dose activity change, negative = inhibition, hits mostly inhibitors; 220,000 compounds, 1.1% hits; AID 1688, 2009; further: on the % scale 0 is the no-effect control and ±100 the full control effect; nearly all actives have a fitted effect of over 60% in size
#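 PC12 cells stably carrying ecdysone-inducible HTT exon 1 Q103–GFP were induced with tebufenozide (100 nM final) and treated with library compounds in titration. GFP aggregates in lysates were counted by laser scanning cytometry.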
# HPGD block: qHTS Assay for Inhibitors of HPGD (15-Hydroxyprostaglandin Dehydrogenase); AID 894, 2007; 15-hydroxyprostaglandin dehydrogenase [NAD(+)] (Homo sapiens), P15428; Potency, µM, for the others: at the highest dose activity change, negative = inhibition, actives largely listed as inhibitors; purified HPGD, NADH fluorescence kinetic, PGE2 substrate; 150,000 compounds, 4.3% hits; active means well fitted inhibition curve with a large enough effect, not every such curve was filed as active; inconclusive means small, poorly fitted or top-dose-only effect, or another doubt; inactive means no such curve, though single readings can be large or run the other way; further: on the % scale 0 is the no-effect control and ±100 the full control effect
# Target sequence (P15428 whole entry, looked up): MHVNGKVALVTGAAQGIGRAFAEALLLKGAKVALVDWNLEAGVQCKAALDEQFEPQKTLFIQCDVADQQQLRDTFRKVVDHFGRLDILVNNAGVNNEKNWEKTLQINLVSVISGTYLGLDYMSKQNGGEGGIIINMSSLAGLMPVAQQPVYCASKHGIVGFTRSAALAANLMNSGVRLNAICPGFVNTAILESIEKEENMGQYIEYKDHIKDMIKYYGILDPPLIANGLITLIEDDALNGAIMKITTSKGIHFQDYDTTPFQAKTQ
#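 20 nM HPGD preincubated 15 min at room temperature with compound in 50 mM Tris-HCl pH 8, 0.01% Tween 20. Started with 1 mM NAD+ and 30 uM prostaglandin E2; NADH fluorescence (360/450 nm) read 5 times over 30-s intervals, last minus first.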
# ALDH1A1 block: qHTS Assay for Inhibitors of Aldehyde Dehydrogenase 1 (ALDH1A1); Aldehyde dehydrogenase 1A1 (Homo sapiens), P00352; Purified ALDH1A1, NADH fluorescence, propionaldehyde substrate; Potency, µM (titrated, usually from 75.3 µM), without a hit: at the top dose activity, negative = inhibition, usual class: inhibitors; 220,000 compounds, 7.3% hits; active means well fitted inhibition curve with a large enough effect, not every such curve was filed as active; inconclusive means small, poorly fitted or top-dose-only effect, or another doubt; inactive means no such curve, though single readings can be large or run the other way;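 further: plate controls were no enzyme wells and a reference inhibitor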
# Target sequence (P00352 whole entry, looked up): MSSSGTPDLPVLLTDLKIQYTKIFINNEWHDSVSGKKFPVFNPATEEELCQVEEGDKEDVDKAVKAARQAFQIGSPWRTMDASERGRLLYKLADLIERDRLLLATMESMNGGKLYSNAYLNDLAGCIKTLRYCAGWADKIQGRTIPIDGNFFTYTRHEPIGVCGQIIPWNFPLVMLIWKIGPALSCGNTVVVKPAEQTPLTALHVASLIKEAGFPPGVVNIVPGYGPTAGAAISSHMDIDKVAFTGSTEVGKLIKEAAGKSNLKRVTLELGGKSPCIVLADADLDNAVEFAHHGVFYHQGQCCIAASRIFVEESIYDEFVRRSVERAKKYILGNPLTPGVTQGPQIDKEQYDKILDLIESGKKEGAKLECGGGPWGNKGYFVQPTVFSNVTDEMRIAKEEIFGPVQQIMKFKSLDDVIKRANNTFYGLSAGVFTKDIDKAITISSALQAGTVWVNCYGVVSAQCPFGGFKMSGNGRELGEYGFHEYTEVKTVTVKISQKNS
# An asterisk follows results filed as active; ? = inconclusive; . = not tested or not shown; [ ] = dose if it differs, or a comment. Most compounds without a hit are left out; they make up all but 8.8% or so of the library. Unless noted, the call rests on the fitted dose curve; in most records, active means well fitted curve in the direction sought with a large enough effect; inconclusive means small, poorly fitted or top-dose-only effect, or another doubt; inactive means no such curve, though single readings can be large; an effect the other way counts as inactive or inconclusive. Potency means the concentration at half of the fitted maximal effect.
SMILES,Lamin A splicing,HTT ATP protect,HTT aggregate,HPGD block,ALDH1A1 block
Nn1cnnc1SCC(=O)Nc1ccc(C2CCCCC2)cc1,4.8%,-42.3%[10 µM],8.9%,-23.4%,11.2µM*
Cc1nc(N[C@@H](Cc2ccccc2)C(=O)O)c2oc3ccccc3c2n1,1.4%[0.0737 µM],-24.9%,4.9%,-15.2%,17.8µM*
Clc1nssc1=Nc1ccc(Br)cc1,.,-100.8%,?,.,1.78µM*
CCOC(=O)c1sc(/N=C/c2ccc(O)cc2O)cc1C,-16.7%,-2.3%[10 µM],0.1%,-14.9%,0.9%
Cc1ccc(S(=O)(=O)NCCN=C(CN2CCOCC2)NS(=O)(=O)c2ccc(C)cc2)cc1,-6.3%,-3.1%[10 µM],18.3%,1.6%,1.58µM*
CCOc1ccc(CC(=N)C2=C(O)CC(C)(C)CC2=O)cc1OCC,1.9%,36.9%[10 µM],-17.3%,-1.7%,-1.9%
O=C(N/N=C/c1cc([N+](=O)[O-])ccc1O)C1C2CCCCC21 (configuration not stated),?,1.4%[10 µM],-2.9%[9.22 µM],.,-2.9%
COc1ccc(NC(=O)CN(C)S(=O)(=O)c2ccc3c(c2)CCCN3C(C)=O)cc1Cl,-3.2%[46 µM],.,.,.,.
COc1ccccc1CCn1c(=O)c(-c2ccc(Cl)cc2)nc2cncnc21,.,-34.6%,.,-3.4%,6.2%
O=C(NC1CCCC1)c1ccc2c(=O)n(Cc3ccccc3)c(SCc3cccc([N+](=O)[O-])c3)nc2c1,9.8%[46 µM],.,.,.,.
Cc1ccc2nc(N3CCOCC3)c(C=O)c(=O)n2c1,.,-4.7%[10 µM],-7.9%[9.22 µM],.,25.1µM*
Cc1cc(-c2ccccc2)nc(Oc2ccc(C(C)(C)C)cc2)c1S(C)(=O)=O,?,-9.6%,-1.1%,-10.8%,-12.4%
Cc1nc2ccccc2c(=O)n1/N=C/c1ccc(N(C)C)cc1,-4.7%,-20.3%[10 µM],-8.6%,-6.2%,15.8µM*
Cc1nc(NCc2ccco2)c(C#N)c2c1COC(C)(C)C2,21.3%,-13.7%,3.2%,?,-4.6%
Cc1cc(N2CCCC2)c(C)cc1C=O,-0.6%,6.5%,9.6%,-6.9%,14.1µM*
OC1NC(=S)N(c2ccccc2)C1O (configuration not stated),.,4.2%[10 µM],11.0%[9.22 µM],.,.
CCOC(=O)C1CCN(C(=O)c2cc3c(=O)n4ccccc4nc3n2C)CC1,-3.5%[46 µM],-35.5%,-0.8%[9.22 µM],.,?
COc1cccc2cc(C(=O)N3CCCCC3C)c(=O)oc12 (configuration not stated),-13.2%,4.1%[10 µM],10.8%,15.8µM*,-3.4%
CC(C(=O)NCc1ccccc1)N1Cc2ccccc2C1=O (configuration not stated),0.3%[46 µM],.,.,.,.
O=C(NC1CCCC1)c1ccc(CNc2c(N3CCOCC3)c(=O)c2=O)cc1,11.5%,-22.7%,32.3%,7.94µM*,5.2%
Cc1cc(C(=O)COC(=O)c2cc(O)c3ccccc3c2O)c(C)n1CC1CCCO1 (configuration not stated),.,-121.6%,-17.3%,.,28.2µM*
CC1CCCC(=C\c2ccccc2)/C1=N/O (configuration not stated),-0.8%,.,13.4%,3.16µM*,-7.9%
N#Cc1ccc(NC(=O)N2CCC(c3nc4c(nnn4Cc4cccc(Cl)c4)c(=O)[nH]3)CC2)cc1,?,-8.9%,-0.4%,14.1µM*,-10.9%
COc1ccc(C(=O)NC=C2C(=O)OC(C)(C)OC2=O)cc1,.,-34.6%,-15.9%,.,12.6µM*
O=C(O)c1ccc(C(=O)c2ccc3c(c2)C(=O)N(Cc2ccco2)C3=O)cc1,12.2%,-4.3%,-4.5%,8.91µM*,11.2µM*
SMILES,Lamin A splicing,HTT ATP protect,HTT aggregate,HPGD block,ALDH1A1 block
Cc1oc(-c2ccccc2)nc1CSc1nc2c(c(=O)[nH]1)CCC2,9.0%,.,9.1%,4.47µM*,6.6%
CN(C)C(=O)CSc1nc2ccccc2c(=O)[nH]1,-7.5%,2.6%,13.0%,-22.5%,-10.6%
O=[N+]([O-])c1cccc2c[nH]nc12,.,-58.4%[1.9 µM],.,31.6µM*,-15.3%
Cc1ccc(SCCC(=O)N2CCOCC2)cc1,-2.0%,-19.1%[0.074 µM],-3.2%,-6.5%,8.2%
Cc1ccc(N=Nc2c(=O)[nH]n3c(=O)cc(C)[nH]c23)cc1,-12.1%,-56.7%[10 µM],16.6%,20µM*,?
O=C(O)C1C2CCC(C2)C1C(=O)NCc1ccco1 (configuration not stated),4.1%,-62.7%,10.9%,-14.6%,35.5µM*
Cc1cccc(NS(=O)(=O)c2ccc3c(c2)CCCN3C(=O)C2CCC2)c1C,-5.4%[46 µM],.,.,.,.
Cc1cccc(N2CCC(N3CCN(C4CCCCC4)C(CCO)C3)CC2)c1C (configuration not stated),10.2%[46 µM],?,27.9%[9.22 µM],.,3.55µM*
COc1cc(NC(=O)Cn2ncc(Cl)c(Cl)c2=O)c(C)cc1[N+](=O)[O-],?,-167.5%,?,.,2µM*
C=CCn1c(C)cc(C(=O)COC(=O)c2ccc3c(c2)NC(=O)CS3)c1C,3.2%,-0.1%[10 µM],4.6%,22.4µM*,?
N#CCCn1c(=O)c(-c2ccccc2)nc2cnc(N3CCOCC3)nc21,-2.3%,-1.8%,.,.,?
COc1ccc2[nH]c3c(N4CCN(Cc5ccc6c(c5)OCO6)CC4)ncnc3c2c1,?,-46.9%,12.6µM*,.,?
COc1cccc(C2C3=C(N=c4s/c(=C\c5ccc(OCC(=O)O)cc5)c(=O)n42)c2ccccc2CC3)c1 (configuration not stated),.,13.4%[10 µM],32.5%[9.22 µM],.,.
CCC(c1nnnn1CC1CCCO1)N(CCCO)Cc1cc2cccc(C)c2[nH]c1=O (configuration not stated),-6.1%,-1.1%,-9.7%[9.22 µM],-11.0%,?
O=C(COC(=O)c1ccc(CO)cc1)NCc1cccs1,7.8%,46.6%[0.074 µM],-13.3%,31.6µM*,4.7%
O=C(CN1CCN(c2ccccc2)CC1)Nc1ccccc1Cl,-14.6%[46 µM],-21.2%,-0.4%,.,-0.2%
CCOC(=O)c1c(C)c(C(=O)N2CCCCCC2)c(C)n1CC,-14.2%,-13.2%[10 µM],-1.0%,12.6µM*,0.1%
Cc1ccc(NS(=O)(=O)c2ccc3c(c2)NC(=O)CCS3)c(Br)c1,-25.7%[46 µM],.,.,.,.
CCCC(C(=O)NC1CCCC1)N(Cc1ccc2c(c1)OCO2)C(=O)c1snc(C(N)=O)c1N (configuration not stated),-0.8%,-8.7%,13.7%,-16.0%,12.6µM*
Cc1ccc(S(=O)(=O)CCC(=O)c2ccc(O)cc2O)cc1,?,-116.0%[10 µM],-84.8%,-21.6%,0.282µM*
COc1cccc(NC(=O)Cn2cc(S(=O)(=O)Cc3ccccc3F)c3ccccc32)c1,-6.6%[46 µM],.,.,.,.
Nc1nc(Cc2ccccc2)nc(Cc2ccccc2)c1-c1ccccc1,.,16.7%[10 µM],.,-6.0%,-10.7%[13.5 µM]
CCCOc1ccc(N2C(=O)CC(SC(=N)N3N=C(c4ccccc4)CC3c3ccccc3)C2=O)cc1 (configuration not stated),.,-92.6%,-20.8%,.,?
